The full ranking holds about 33,000 sequences; the median of “e-score” is about -0.038, and the highest 2% start at about 0.33. What follows is part of a selection rich in the highest values, with near analogues and random picks from the rest.

The target in this assay is T1, GST-Rok-C97-191 (Bacillus subtilis subsp. subtilis str. …, UniProt O34857 97-191).
T1 sequence: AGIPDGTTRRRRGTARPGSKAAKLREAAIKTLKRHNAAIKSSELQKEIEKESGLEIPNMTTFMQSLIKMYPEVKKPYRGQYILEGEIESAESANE
As to the kind of experiment: protein binding microarray; Rok is a gene silencer of Bacillus subtilis; high values mean tight binding. As to conditions: protein: recombinant; tags: GST (pTH5325, pDEST15-Magic modified); dsDNA, one strand shown. A digest of the protocol: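 Every oligonucleotide joins a 25-mer constant primer to a 35-mer variable part drawn from a de Bruijn sequence of order 10, so each non-palindromic 8-mer appears at least 32 times and each palindromic 8-mer 16 times. The preference for every 8-mer is reported as a unitless, rank-based enrichment score (E-score). This score spans 0.5 for the most favored 8-mer to −0.5 for the most disfavored.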
For the sequence AAGTCTAA, the binding signal was -0.0843 E-score.

For the sequence ATTCTACG, the binding signal was determined as 0.179 E-score. Turning to CAATAAGA, the binding signal was -0.045 E-score.

GGTCCCAA: the binding signal is -0.183 E-score. Under CAAAGAAC stands 0.232 E-score; under TAAAACAA, 0.0349 E-score; under AGTCTACA, 0.0463 E-score. As for GCCGCGCA, the binding signal is -0.14 E-score. The same measure for ACATATAG: 0.206 E-score; for TACGCAGA: -0.138 E-score. With CTCGCTCA, the binding signal worked out at -0.0517 E-score. Under ATAAATTA stands 0.259 E-score. Under AAAATACT stands 0.371 E-score; under CTATATCC, 0.17 E-score; under AAAAAACA, 0.19 E-score. The same measure for ATATACCA: 0.344 E-score; for TACCGGTA: 0.355 E-score; for ATCGTAGC: -0.0487 E-score.

On to GATATACA, for which the binding signal came to 0.175 E-score. Under GAAATGTC stands 0.165 E-score; under GAATATAC, 0.293 E-score; under AACTACAT, 0.364 E-score. The same measure for ATATCTAA: 0.351 E-score; for ATATAGCG: 0.349 E-score. Under CTATACTA stands 0.301 E-score. As to AAGTGGTC, the binding signal was determined as -0.168 E-score. Take AATAGAAT: the binding signal came out at 0.318 E-score. Consider GTATTAAA, for which the binding signal is 0.158 E-score. Turning to ACTAGATC, the binding signal amounted to 0.335 E-score. On to CGAGAAGA, for which the binding signal was -0.0403 E-score. In the case of AACCTAGA, the binding signal was 0.13 E-score. The same measure for GATATCAA: 0.158 E-score; for TGGGACAA: -0.0222 E-score; for GATAAGCA: 0.0731 E-score. The same measure for ATTACTGC: 0.11 E-score; for GAACGTCA: -0.14 E-score.

Consider GCCCACAA, for which the binding signal came out at -0.0476 E-score.

AGAAACTG: the binding signal was 0.0822 E-score.

With TAATATAA, the binding signal came out at 0.309 E-score. Under ATTATTAG stands 0.325 E-score; under ATAAGATA, 0.372 E-score. The same measure for CATCATTC: 0.0109 E-score. For the sequence CGAGTGTC, the binding signal is -0.0337 E-score. The same measure for AAGACGGC: -0.186 E-score; for CATGGTGC: -0.16 E-score; for AGAGCGAA: -0.138 E-score.

On to CCAAACGG, for which the binding signal turned out to be -0.0693 E-score.

With CCGGACAA, the binding signal was found to be -0.145 E-score. The same measure for ACTTTCTA: 0.386 E-score; for GAAGTATA: 0.164 E-score. Regarding AATAGTCG, the binding signal came to -0.0896 E-score. Under CTGTAATC stands 0.13 E-score.

With GGTAGAAC, the binding signal amounted to 0.4 E-score. As for CAGTAGTC, the binding signal is -0.151 E-score. Regarding CGGAGTCC, the binding signal was found to be -0.199 E-score. The same measure for GTATTTTA: 0.376 E-score; for GAGGTATA: 0.243 E-score. For AATTACCC, the binding signal was 0.185 E-score.

For CCACTATC, the binding signal is 0.0612 E-score. For GATAGAGA, the binding signal is 0.104 E-score. On to AATATAGT, for which the binding signal worked out at 0.337 E-score. Under GAGCTTAC stands -0.189 E-score.

Consider AAACTAAA, for which the binding signal was found to be 0.296 E-score.

With GTCCTAGA, the binding signal is -0.199 E-score. For AATGTATC, the binding signal was 0.187 E-score. The same measure for ATTATTAA: 0.199 E-score; for GATATAGA: 0.244 E-score. For the sequence CATATATA, the binding signal was 0.353 E-score.

For the sequence CCTAATAA, the binding signal was determined as -0.00276 E-score. For the sequence ACTAGTAT, the binding signal worked out at 0.409 E-score. Consider GTAATTAC, for which the binding signal came to 0.43 E-score.

Turning to CGCTATCA, the binding signal worked out at 0.0552 E-score. For the sequence TTAGCTAA, the binding signal came to 0.263 E-score.

For GTTCTACA, the binding signal is 0.247 E-score. For the sequence CGGAAAGA, the binding signal was -0.135 E-score.

On to AATTTCAG, for which the binding signal was 0.153 E-score. For the sequence CATTGTGA, the binding signal was -0.101 E-score. Under ACAACCAA stands 0.0769 E-score; under CACAGGTA, -0.0357 E-score.

On to GAAAGATA, for which the binding signal was 0.329 E-score.

On to TATTTCCA, for which the binding signal was 0.228 E-score.

Consider CTACTTTA, for which the binding signal was 0.337 E-score. Under CAGTAATC stands -0.0737 E-score; under CACTACAA, 0.173 E-score; under TCACTACA, -0.0801 E-score. Under GATGTACA stands 0.29 E-score; under GGAAACAA, 0.0324 E-score. The same measure for GTACTTTA: 0.344 E-score; for AAGATTGC: -0.0164 E-score.

As to CTTCTATC, the binding signal came out at 0.241 E-score. The same measure for ATGCCCAC: -0.129 E-score; for GTAGAAAC: 0.435 E-score. Consider AGACATTA, for which the binding signal is 0.0762 E-score. Under AGATATAT stands 0.421 E-score.

For ATTGGTAG, the binding signal came out at 0.38 E-score. The same measure for GGAAACCA: -0.105 E-score. Under CTGGAACC stands -0.0259 E-score; under AGCCGTTC, -0.05 E-score.

In the case of AAATTACG, the binding signal is 0.273 E-score. The same measure for CGTAGCTA: 0.289 E-score; for TTATCCAA: 0.108 E-score. Take CAGACGGA: the binding signal came out at -0.1 E-score.

AAACTACG: the binding signal amounted to 0.387 E-score. Turning to ATGGTCAA, the binding signal was 0.137 E-score. The same measure for TGCGGCAA: 0.0751 E-score; for GTCGGAAC: 0.0505 E-score; for AAATAGGT: 0.314 E-score. Consider CGACTGAA, for which the binding signal stood at -0.021 E-score. Under GCAGCAAC stands -0.161 E-score; under AGAATTTG, 0.161 E-score; under AGTTCTAA, 0.142 E-score. In the case of AATTTAAT, the binding signal was 0.321 E-score. Under CTACATAC stands 0.274 E-score; under ATATACCC, 0.127 E-score; under ATAACTAT, 0.383 E-score. Turning to CATACTAG, the binding signal amounted to 0.285 E-score. The same measure for ACTATTCT: 0.217 E-score; for CGATAGTA: 0.382 E-score.

For CAAAAGAG, the binding signal stood at -0.195 E-score. The same measure for ATTCCGGG: -0.0619 E-score. Under TAGTAAAA stands 0.37 E-score. The same measure for AAAGTAGC: 0.261 E-score; for ACACTAGA: 0.179 E-score. Regarding ACCAGACG, the binding signal was -0.153 E-score. As for AAAACCAA, the binding signal worked out at 0.0758 E-score. The same measure for AAATAGTG: 0.215 E-score.

Turning to ATATCGTA, the binding signal was 0.263 E-score. The same measure for ATCCGTAA: -0.0485 E-score; for CTACTTTC: 0.275 E-score; for GCGCTCTA: 0.0916 E-score. As to TAAATCAA, the binding signal was 0.178 E-score. As to TGTACTAA, the binding signal stood at 0.191 E-score.

CGCAAATA: the binding signal is 0.178 E-score. As for CGCTTAGA, the binding signal was -0.0215 E-score.

For the sequence CCTACATC, the binding signal came to 0.187 E-score. The same measure for GGCTTCTA: 0.11 E-score; for AAAATGTG: 0.218 E-score. Under CATTAATA stands 0.186 E-score; under AGCTACCC, 0.025 E-score; under ATTGGTAC, 0.278 E-score. With ATAGTGTA, the binding signal came to 0.346 E-score.

Consider AGTCAGTA, for which the binding signal was 0.149 E-score. Take AAATTTCT: the binding signal came to 0.203 E-score. In the case of ATTGGTAA, the binding signal was 0.258 E-score. Take GCTCGAGC: the binding signal was found to be -0.176 E-score. Turning to AACATGTA, the binding signal is 0.237 E-score. The same measure for CGCGGTAG: 0.00539 E-score; for AGTAAAAA: 0.341 E-score. The same measure for ACTATTAT: 0.364 E-score; for CAGAAATA: 0.254 E-score. The same measure for AAATTGAT: 0.0406 E-score; for GCGGACGA: -0.188 E-score. For CCCGGTAG, the binding signal is -0.134 E-score. ATGGTACA: the binding signal was 0.199 E-score. Under GAATTCTC stands 0.0595 E-score.

For the sequence GTTATTTA, the binding signal was found to be 0.273 E-score.

With AAGTAGAT, the binding signal turned out to be 0.407 E-score. Under ATATTATA stands 0.379 E-score. The same measure for AATTTATA: 0.373 E-score; for CCATATAG: 0.129 E-score; for ATTGATAC: 0.22 E-score. The same measure for CGTACAAA: 0.236 E-score; for AATCTGGA: -0.12 E-score; for CTAGTTCA: 0.0257 E-score. AGAGAATG: the binding signal was determined as 0.0921 E-score. Consider AATTAATA, for which the binding signal is 0.305 E-score.

For ATGTATAA, the binding signal came to 0.364 E-score. Turning to ATCTACCC, the binding signal is 0.22 E-score. Take AAATACCA: the binding signal amounted to 0.286 E-score.

On to AAGTTGCA, for which the binding signal was 0.0502 E-score. Turning to AATCTACA, the binding signal turned out to be 0.365 E-score. With GATCCAAC, the binding signal turned out to be -0.164 E-score. For CAAATTTA, the binding signal worked out at 0.31 E-score.

Take CTTATACA: the binding signal was 0.263 E-score.

For the sequence CCTATGTA, the binding signal amounted to 0.302 E-score. Under ACGCTCAC stands -0.0887 E-score; under ACGAGCAG, -0.19 E-score; under CGTAGCCC, -0.128 E-score. CGAAATTA: the binding signal is 0.31 E-score.

As for CATCCATC, the binding signal is -0.0668 E-score. On to AAACAGTC, for which the binding signal was -0.0408 E-score. The same measure for TTGTAAAA: 0.265 E-score; for CTACTGTA: 0.384 E-score. Take GATATATC: the binding signal came out at 0.403 E-score. ATCTACAG: the binding signal was 0.309 E-score. TGAAGTAA: the binding signal stood at 0.132 E-score. Under AGTAATAG stands 0.355 E-score; under ATATGTAA, 0.28 E-score. With ATTCTATC, the binding signal is 0.414 E-score.

As to ACAGGCGG, the binding signal came out at -0.187 E-score.

As for ACCTACTA, the binding signal turned out to be 0.343 E-score. Under ATCATCTA stands 0.148 E-score. Under AGTAGTCA stands 0.259 E-score; under CAAAACAA, -0.0275 E-score. On to AACTAATC, for which the binding signal was 0.129 E-score. With ATACTAAT, the binding signal stood at 0.321 E-score. On to ATATAATA, for which the binding signal is 0.446 E-score. For TATATTGA, the binding signal was 0.288 E-score.

As for ACATTCGA, the binding signal is 0.071 E-score.

Regarding AAAAATAG, the binding signal is 0.2 E-score.

Regarding ACGTATAC, the binding signal turned out to be 0.137 E-score. The same measure for ATAAAATG: 0.246 E-score; for ATCTGTAA: 0.106 E-score. Consider AAGCTGTC, for which the binding signal amounted to 0.0421 E-score. Consider AAAATCTG, for which the binding signal amounted to 0.00361 E-score. Consider ATGCATAC, for which the binding signal was 0.0643 E-score. The same measure for TACAACTA: 0.338 E-score; for AGGTTCAC: -0.111 E-score. For AAGGTTGG, the binding signal is -0.0102 E-score. Under GTAACCAA stands 0.000641 E-score; under GGTATTTA, 0.342 E-score. GAGTTTAA: the binding signal was 0.0511 E-score. With AGCTACGA, the binding signal is 0.191 E-score. Regarding ACTGACGG, the binding signal is -0.0188 E-score. Under ACAAATAT stands 0.337 E-score. The same measure for CTGCCTTC: -0.104 E-score.

With ACTTCCGG, the binding signal is -0.139 E-score. For ACATATTA, the binding signal was found to be 0.304 E-score. The same measure for CGCAACCG: 0.0123 E-score. Under AGTAAATA stands 0.425 E-score; under AAATATAG, 0.22 E-score.

For the origin of these results see PMC6212790, “How bacterial xenogeneic silencer rok distinguishes foreign from self DNA in its resident genome”.
